For some of these results: Potency and affinity values are given separately.

Common to all, as to parameters: scale not given: direction of the effect not stated beside the values
The target of experiment [1] is Protein translocase subunit SecA (Escherichia coli (strain K12)) (UniProt P10408). Nature of the experiment: Assay to Identify E. coli SecA ATPase Inhibitors. Type of experiment: functional. As to conditions: 30 µM.
Experiment [2] deals with T1, Ubiquitin-activating enzyme e1, putative (Leishmania donovani (strain BPK282A1)) (UniProt E9BSI1).
T1 sequence (whole entry): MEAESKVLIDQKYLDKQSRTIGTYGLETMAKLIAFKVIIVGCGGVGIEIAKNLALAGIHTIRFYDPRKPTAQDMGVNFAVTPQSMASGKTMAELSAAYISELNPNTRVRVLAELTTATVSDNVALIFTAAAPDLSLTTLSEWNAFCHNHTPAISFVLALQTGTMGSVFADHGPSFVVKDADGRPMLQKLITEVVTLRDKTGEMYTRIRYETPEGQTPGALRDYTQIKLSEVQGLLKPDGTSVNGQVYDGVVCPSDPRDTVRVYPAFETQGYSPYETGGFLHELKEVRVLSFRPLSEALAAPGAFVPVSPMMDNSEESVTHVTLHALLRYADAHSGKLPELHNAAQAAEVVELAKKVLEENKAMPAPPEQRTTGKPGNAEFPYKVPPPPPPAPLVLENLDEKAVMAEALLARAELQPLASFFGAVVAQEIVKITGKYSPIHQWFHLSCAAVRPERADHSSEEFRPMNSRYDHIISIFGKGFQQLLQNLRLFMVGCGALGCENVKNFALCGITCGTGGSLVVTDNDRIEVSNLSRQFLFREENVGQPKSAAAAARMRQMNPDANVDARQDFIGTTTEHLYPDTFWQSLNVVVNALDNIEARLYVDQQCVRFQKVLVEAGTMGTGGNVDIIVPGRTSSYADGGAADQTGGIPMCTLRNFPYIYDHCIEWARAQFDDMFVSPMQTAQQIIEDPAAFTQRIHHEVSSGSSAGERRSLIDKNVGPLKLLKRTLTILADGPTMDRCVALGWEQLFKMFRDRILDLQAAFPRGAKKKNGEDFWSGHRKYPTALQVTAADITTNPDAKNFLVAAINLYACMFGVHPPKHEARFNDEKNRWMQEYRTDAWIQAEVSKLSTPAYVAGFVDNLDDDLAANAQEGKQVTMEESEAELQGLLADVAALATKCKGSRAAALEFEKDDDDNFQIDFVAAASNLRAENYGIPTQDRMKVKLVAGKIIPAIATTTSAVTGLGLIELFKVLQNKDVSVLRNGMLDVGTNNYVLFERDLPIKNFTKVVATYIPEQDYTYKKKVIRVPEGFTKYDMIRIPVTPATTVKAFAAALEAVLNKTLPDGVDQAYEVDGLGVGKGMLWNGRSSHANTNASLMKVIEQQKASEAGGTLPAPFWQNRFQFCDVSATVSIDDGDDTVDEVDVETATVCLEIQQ
The experiment in a line: Leishmania donovani Ubiquitin Activating Enzyme (LdE1). Type of experiment: functional. As to conditions: 30 µM.

Experiment [3] concerns the target AMP-activated protein kinase, AMPK (Homo sapiens) (UniProt P54646+O43741+P54619+Q9UGJ0+Q9Y478+Q13131+Q9UGI9). The experiment in a line: AMP-dependent Kinase enzyme assay. An in vitro enzyme assay that detects ADP turnover that is directly proportional to AMPK activity. This uses naive AMPK that is activated during the assay with MK-8722. Format: functional. As to conditions: 30 µM.

The target in experiment [4] is Sialic acid-binding Ig-like lectin 9 (Homo sapiens) (UniProt Q9Y336). The experiment in a line: Hs-Siglec9 ALPHAscreen SOP 20170721. The conditions noted are these: 10 µM. For orientation: Bead proximity is the source of the signal in Alpha formats.
Sequence of Sialic acid-binding Ig-like lectin 9 (Homo sapiens) (Q9Y336 whole entry): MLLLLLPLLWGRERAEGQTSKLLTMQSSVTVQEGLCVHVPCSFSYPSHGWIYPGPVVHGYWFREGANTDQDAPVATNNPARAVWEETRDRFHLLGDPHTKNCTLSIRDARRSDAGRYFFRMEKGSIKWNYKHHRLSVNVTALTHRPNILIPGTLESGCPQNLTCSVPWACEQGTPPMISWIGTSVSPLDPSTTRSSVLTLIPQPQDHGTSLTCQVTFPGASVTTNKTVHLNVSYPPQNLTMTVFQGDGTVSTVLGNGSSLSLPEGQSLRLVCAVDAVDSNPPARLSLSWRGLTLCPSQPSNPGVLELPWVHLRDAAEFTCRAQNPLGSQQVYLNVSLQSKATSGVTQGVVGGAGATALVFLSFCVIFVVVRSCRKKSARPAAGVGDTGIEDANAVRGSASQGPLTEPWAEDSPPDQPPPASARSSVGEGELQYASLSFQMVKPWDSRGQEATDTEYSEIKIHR
The subject of a further experiment is Trypanosoma cruzi. The experiment in a line: Trypanosoma cruzi phosphomannomutase and mannose-1-phosphate guanylyltransferase assay. Type of experiment: functional. As to conditions: 10 µM.
Experiment [5] deals with T2, Arginase-2, mitochondrial (Homo sapiens) (UniProt P78540).
T2 sequence (whole entry): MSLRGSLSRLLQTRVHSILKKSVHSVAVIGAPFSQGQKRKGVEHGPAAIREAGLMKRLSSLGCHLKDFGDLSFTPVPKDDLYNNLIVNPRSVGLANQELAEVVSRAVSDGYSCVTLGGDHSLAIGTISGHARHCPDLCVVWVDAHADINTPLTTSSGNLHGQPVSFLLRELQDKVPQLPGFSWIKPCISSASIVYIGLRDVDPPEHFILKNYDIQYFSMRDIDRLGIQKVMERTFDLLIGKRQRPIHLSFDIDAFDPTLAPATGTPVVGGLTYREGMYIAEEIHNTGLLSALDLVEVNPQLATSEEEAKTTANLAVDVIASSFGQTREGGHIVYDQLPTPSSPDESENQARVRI
The experiment in a line: in vitro enzyme assay to detect the production of urea directly proportional to the activity of Arginase II. Note: in the data most compounds retested in dose-response had high values. Type of experiment: functional. As to conditions: 33.3 µM.

For experiment [6], the target named is T3, Proteasome subunit beta (Trypanosoma cruzi) (UniProt O96673).
T3 sequence (whole entry): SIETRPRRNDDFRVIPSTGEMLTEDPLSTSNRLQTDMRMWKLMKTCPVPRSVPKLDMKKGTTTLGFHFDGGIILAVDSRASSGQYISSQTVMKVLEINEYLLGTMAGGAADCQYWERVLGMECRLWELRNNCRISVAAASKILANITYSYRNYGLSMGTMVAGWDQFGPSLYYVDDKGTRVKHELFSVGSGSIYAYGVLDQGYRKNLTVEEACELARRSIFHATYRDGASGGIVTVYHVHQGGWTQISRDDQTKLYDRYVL
The experiment in a line: Trypanosoma cruzi proteasome chymotrypsin-like activity (TcProtChymo) assay. Note: in the data most compounds retested in dose-response had high values. Format: functional. The conditions noted are these: 9.37 µM.

Another experiment is filed under the species Homo sapiens. Nature of the experiment: To identify inhibition of the IFN signalling (Jak-Stat) pathway via expression of an eGFP reporter gene under the control of an IFN-stimulated response element (ISRE) containing MxA promoter. Format: functional. As to conditions: 30 µM. A general note: A reporter such as luciferase makes a cellular process visible.

In experiment [7] the target is T4, Tyrosyl-tRNA synthetase, putative (Trypanosoma cruzi (strain CL Brener)) (UniProt Q4DSP6).
T4 sequence (whole entry): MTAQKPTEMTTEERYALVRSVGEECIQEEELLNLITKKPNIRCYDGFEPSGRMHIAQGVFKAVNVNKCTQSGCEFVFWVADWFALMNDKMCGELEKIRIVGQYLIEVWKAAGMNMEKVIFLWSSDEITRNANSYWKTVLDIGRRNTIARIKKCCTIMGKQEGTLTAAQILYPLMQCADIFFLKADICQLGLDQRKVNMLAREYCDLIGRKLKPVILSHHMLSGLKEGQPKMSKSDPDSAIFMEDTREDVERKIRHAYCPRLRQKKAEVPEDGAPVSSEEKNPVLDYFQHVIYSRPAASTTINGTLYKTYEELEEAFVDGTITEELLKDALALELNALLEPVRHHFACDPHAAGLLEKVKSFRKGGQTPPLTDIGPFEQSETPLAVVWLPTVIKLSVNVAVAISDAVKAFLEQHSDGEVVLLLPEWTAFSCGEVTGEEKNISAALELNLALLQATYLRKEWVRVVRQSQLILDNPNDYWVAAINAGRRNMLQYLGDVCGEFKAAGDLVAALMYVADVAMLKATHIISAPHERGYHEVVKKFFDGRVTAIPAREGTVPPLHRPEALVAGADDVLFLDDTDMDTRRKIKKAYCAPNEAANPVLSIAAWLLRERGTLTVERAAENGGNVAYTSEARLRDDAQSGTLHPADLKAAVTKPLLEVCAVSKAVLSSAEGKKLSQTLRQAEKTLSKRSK
The experiment in a line: Trypanosoma cruzi tyrosyl tRNA synthetase (TcYRS) _High Tyrosine SOP. Note: in the data most compounds retested in dose-response had high values. As to conditions: 30 µM. Type of experiment: functional.

Experiment [8] concerns the target T4, Tyrosyl-tRNA synthetase, putative (Trypanosoma cruzi (strain CL Brener)). Nature of the experiment: Trypanosoma cruzi tyrosyl tRNA synthetase (TcYRS) SOP. Format: functional. As to conditions: 30 µM.
The target of experiment [9] is Chromo domain-containing protein 1 (Saccharomyces cerevisiae (strain ATCC 204508 / S288c) (Baker's yeast)) (UniProt P32657). The experiment in a line: ScCHD-1 Enzyme Inhibition Assay. Note: in the data most compounds retested in dose-response had high values. Format: functional. The conditions noted are these: 30 µM.
Sequence of Chromo domain-containing protein 1 (Saccharomyces cerevisiae (strain ATCC 204508 / S288c) (Baker's yeast)) (P32657 whole entry, the tested form may be a part): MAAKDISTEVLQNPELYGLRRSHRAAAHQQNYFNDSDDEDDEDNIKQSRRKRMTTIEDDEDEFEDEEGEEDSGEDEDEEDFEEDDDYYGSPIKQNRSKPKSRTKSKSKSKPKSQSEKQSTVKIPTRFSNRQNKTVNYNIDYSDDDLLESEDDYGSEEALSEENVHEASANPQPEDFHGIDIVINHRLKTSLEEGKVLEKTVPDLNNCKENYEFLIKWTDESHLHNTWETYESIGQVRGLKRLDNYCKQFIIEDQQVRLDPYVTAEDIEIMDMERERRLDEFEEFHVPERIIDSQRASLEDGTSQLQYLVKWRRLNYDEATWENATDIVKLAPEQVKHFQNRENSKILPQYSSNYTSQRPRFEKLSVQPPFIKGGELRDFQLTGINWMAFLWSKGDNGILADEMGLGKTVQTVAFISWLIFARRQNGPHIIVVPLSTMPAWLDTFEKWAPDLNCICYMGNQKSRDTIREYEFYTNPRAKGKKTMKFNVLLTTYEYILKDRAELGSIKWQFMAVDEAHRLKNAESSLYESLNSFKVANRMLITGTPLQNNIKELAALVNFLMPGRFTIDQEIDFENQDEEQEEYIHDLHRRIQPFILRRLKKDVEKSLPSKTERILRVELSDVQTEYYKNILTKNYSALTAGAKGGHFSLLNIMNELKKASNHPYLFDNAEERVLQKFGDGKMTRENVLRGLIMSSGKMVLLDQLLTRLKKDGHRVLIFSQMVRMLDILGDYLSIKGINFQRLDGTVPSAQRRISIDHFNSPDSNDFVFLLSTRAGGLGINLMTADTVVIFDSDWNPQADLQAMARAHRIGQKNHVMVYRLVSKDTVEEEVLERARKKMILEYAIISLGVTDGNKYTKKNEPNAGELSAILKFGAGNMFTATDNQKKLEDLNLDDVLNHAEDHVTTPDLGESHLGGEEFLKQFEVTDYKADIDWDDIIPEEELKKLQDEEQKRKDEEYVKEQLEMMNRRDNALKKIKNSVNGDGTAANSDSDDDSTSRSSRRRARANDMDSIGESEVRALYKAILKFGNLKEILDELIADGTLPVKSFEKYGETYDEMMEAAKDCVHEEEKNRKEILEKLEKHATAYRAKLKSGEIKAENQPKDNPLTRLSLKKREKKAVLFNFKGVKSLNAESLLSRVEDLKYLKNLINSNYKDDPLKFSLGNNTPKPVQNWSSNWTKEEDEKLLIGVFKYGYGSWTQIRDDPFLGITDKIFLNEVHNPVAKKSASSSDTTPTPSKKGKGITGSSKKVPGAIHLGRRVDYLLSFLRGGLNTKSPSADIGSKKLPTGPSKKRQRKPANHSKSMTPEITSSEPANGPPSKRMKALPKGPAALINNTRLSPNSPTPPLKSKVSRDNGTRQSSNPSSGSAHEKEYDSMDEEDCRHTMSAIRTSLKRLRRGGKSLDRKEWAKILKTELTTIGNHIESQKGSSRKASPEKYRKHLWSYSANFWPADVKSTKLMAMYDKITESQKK

Sequence of Protein translocase subunit SecA (Escherichia coli (strain K12)) (P10408 whole entry): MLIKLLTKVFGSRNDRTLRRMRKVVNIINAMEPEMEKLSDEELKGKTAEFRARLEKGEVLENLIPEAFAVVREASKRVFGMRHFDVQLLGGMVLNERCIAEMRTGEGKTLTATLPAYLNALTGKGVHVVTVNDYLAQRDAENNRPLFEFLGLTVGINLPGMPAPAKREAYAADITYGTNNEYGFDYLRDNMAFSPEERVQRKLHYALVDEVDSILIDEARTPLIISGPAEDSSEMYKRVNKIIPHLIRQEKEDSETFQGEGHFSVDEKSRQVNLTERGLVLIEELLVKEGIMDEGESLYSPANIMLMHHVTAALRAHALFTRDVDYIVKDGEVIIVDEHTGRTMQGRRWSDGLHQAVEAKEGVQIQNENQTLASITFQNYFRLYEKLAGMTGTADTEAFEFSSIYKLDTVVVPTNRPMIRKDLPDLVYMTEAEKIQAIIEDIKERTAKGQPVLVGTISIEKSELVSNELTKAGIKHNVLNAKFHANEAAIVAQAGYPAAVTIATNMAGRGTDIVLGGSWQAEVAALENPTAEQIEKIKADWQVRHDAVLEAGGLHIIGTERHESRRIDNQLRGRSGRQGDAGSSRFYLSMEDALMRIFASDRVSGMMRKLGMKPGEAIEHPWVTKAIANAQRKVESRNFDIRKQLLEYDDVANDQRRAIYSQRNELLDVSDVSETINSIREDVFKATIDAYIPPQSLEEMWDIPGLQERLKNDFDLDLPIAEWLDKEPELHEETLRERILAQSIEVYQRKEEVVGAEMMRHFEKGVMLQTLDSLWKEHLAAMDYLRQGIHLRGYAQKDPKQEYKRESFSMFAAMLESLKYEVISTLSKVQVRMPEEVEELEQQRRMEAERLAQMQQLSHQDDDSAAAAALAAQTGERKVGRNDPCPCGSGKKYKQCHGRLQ

For `O=C(CCc1cnn(-c2ccccc2)c1)N1CCCC(n2cccn2)C1` (stereo not drawn), the Percent Effect in experiment [1] is -2.31%; in experiment [2], 10.5%; in experiment [3], 2.58%; in experiment [4], 12.9%; with Trypanosoma cruzi, 3.38%; in experiment [5], 4.98%. Moreover, the Percent Effect in experiment [6] was 0.668%; in the experiment filed under Homo sapiens it was 14.7%; in [7], 8.33%; in experiment [8], 17.1%; in experiment [9], -11.6%.

As to `COCC(c1cccc(C(F)(F)F)c1)N(C)C(=O)c1cc(C)no1` (stereo not drawn), the Percent Effect in experiment [1] is -0.889%; in [2] it was 13.2%; in [3], 1.05%; in [4], -2.93%; with Trypanosoma cruzi it was 0.564%; in experiment [5], 4.98%. In addition, the Percent Effect in experiment [6] is 6.68%; in the experiment listed under Homo sapiens it was 10.2%; in experiment [7], 1.47%; in experiment [8], 19.5%; in experiment [9], -12.2%.

For `CCC[C@@H]1CN(S(=O)(=O)c2ccc(C)c(F)c2)C[C@H]1N(C)C`, the Percent Effect in experiment [1] was -4.83%; in experiment [2] it was 2.67%; in experiment [3] it was -4.64%; in [4], -1.02%; in the experiment on Trypanosoma cruzi, -8.86%; in experiment [5], 2.08%. Further, the Percent Effect in experiment [6] was 16.2%; in the experiment filed under Homo sapiens, 3.61%; in experiment [7] it was 1.64%; in experiment [8], 6.17%; in [9], -7.9%.

Regarding `Cc1nc(C)n(CC2CCCN(Cc3ccc(C(N)=O)cc3)C2)n1` (stereo not drawn), the Percent Effect in experiment [1] is -2.97%; in experiment [2] it was 5.2%; in experiment [3] it was 2.61%; in [4], -0.0393%; in the experiment with Trypanosoma cruzi, -0.294%; in experiment [5] it was -3.58%. The Percent Effect was 5.58% in [6]; 5.79% in the experiment filed under Homo sapiens; 4.76% in experiment [7]; 11.8% in experiment [8]; -14.8% in [9].

`c1cc(CN2CCCC(c3noc(C4CC4)n3)C2)no1` (stereo not drawn): the Percent Effect in experiment [1] is 0.187%; in experiment [2], -5.41%; in experiment [3], -9.37%; in [4] it was 9.04%; with Trypanosoma cruzi it was 4.25%; in [5], -6.41%. Further, the Percent Effect in [6] was 4.32%; in the experiment listed under Homo sapiens, 20.7%; in [7], 3.45%; in experiment [8], 6.17%; in experiment [9], -4.15%.

On to `CCc1nc(CN(CC(N)=O)C(C)C)cs1`, for which the Percent Effect was -2.67% in [1]; 17.7% in experiment [2]; 0.603% in experiment [3]; 3.91% in experiment [4]; 1.23% with Trypanosoma cruzi; -1.14% in [5]. The Percent Effect in [6] was 7.78%; in the experiment filed under Homo sapiens it was 7.33%; in [7], 10.3%; in experiment [8], 21.5%; in [9] it was -2.93%.

On to `CC1CCN(CCNC(=O)c2cncnc2C(C)C)CC1`, for which the Percent Effect in experiment [1] is 0.314%; in experiment [2], 4.17%; in [3] it was -2.65%; in experiment [4] it was -7.34%; with Trypanosoma cruzi it was -5.34%; in [5], 2.21%. For the same compound, the Percent Effect was 11.1% in experiment [6]; 0.616% in the experiment listed under Homo sapiens; 1.05% in experiment [7]; 5.13% in experiment [8]; -2.34% in experiment [9].

Take `O[C@]1(c2ccccn2)CC[C@@H]2CN(Cc3cccc4ncccc34)C[C@@H]21`: the Percent Effect is -4.41% in experiment [1]; 9.46% in [2]; 11.8% in experiment [3]; -7.79% in [4]; -1.38% in the experiment with Trypanosoma cruzi; 0.696% in experiment [5]. The Percent Effect in experiment [6] is 21.4%; in the experiment listed under Homo sapiens, 21.9%; in [7], 9.68%; in experiment [8] it was 9.09%; in experiment [9] it was -13.1%.
